Measured values as given in article PMC7862700, “An all-to-all approach to the identification of sequence-specific readers for epigenetic DNA modifications on cytosine”.

Columns and labels:
Assay in all cases: DAPPL (digital affinity profiling via proximity ligation, sequencing); 10 mM Tris-HCl pH 7.5, 50 mM NaCl, 1 mM DTT, 4% glycerol, room temperature, 30 min; GST-TFs on glutathione beads, 16-mer random dsDNA library, 0.1% formaldehyde crosslink after washing; high values mean tight binding
FEV = molecular target: T1, FEV (Homo sapiens, UniProt Q99581 1-238); settings: protein: recombinant; tags: N-terminal GST; dsDNA, one strand shown
T1 sequence: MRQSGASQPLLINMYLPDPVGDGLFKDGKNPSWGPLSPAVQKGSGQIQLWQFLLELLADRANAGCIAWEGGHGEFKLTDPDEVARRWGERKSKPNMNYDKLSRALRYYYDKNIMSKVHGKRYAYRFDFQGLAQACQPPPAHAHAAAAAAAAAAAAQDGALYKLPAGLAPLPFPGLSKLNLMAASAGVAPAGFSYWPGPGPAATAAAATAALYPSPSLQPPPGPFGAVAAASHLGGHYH
How it was run: (§1)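 Yeast served to express human transcription factors as GST fusions, which were then captured on glutathione beads and labelled with DNA barcodes. Pooled with a tag-only sample, they were incubated with 200 nmole of a 16-mer random double-stranded DNA library for 30 min at room temperature in Tris/NaCl/DTT/glycerol buffer, washed, crosslinked with 0.1% formaldehyde, ligated by proximity, amplified by PCR and sequenced. Dividing each hexamer's read frequency for a factor by its frequency for the tag-only sample gives the binding signal.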

ETV5 = ETV5 (Homo sapiens, UniProt P41161 1-510); settings: protein: recombinant; tags: N-terminal GST; dsDNA, one strand shown
ETV5, sequence (P41161 whole entry): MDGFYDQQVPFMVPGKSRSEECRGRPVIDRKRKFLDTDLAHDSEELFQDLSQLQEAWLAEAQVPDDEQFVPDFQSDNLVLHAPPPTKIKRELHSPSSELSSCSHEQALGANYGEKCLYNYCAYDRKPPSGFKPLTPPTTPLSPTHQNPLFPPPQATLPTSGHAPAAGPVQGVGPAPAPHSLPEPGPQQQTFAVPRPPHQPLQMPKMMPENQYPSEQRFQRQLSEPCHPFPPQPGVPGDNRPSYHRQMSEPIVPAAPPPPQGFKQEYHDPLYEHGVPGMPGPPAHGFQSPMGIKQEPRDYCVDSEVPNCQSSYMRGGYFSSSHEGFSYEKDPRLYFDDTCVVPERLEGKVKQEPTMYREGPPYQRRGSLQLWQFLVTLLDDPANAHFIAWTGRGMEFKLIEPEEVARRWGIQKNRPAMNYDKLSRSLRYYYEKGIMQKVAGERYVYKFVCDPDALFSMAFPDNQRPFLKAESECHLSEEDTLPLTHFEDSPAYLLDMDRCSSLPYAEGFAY
How it was run: as §1

HSF1 = HSF1 (Homo sapiens, UniProt Q00613 1-529); settings: protein: recombinant; tags: N-terminal GST; chain copies: 3; dsDNA, one strand shown
HSF1, sequence (Q00613 whole entry): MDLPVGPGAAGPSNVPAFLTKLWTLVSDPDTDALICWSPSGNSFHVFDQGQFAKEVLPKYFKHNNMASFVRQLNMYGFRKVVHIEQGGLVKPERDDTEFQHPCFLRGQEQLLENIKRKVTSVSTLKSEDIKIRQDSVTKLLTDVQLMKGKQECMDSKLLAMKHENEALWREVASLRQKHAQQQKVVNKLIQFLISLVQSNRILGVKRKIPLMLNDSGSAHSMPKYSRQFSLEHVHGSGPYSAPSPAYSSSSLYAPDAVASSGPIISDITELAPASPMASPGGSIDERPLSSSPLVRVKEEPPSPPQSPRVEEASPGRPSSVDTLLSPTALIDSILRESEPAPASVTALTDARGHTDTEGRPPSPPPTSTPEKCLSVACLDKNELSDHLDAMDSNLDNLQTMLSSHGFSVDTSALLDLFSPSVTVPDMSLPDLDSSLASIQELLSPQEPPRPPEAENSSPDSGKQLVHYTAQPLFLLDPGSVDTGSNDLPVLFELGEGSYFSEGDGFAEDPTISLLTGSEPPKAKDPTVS
How it was run: as §1

SPIC = molecular target: T2, SPIC (Homo sapiens, UniProt Q8N5J4 1-248); settings: protein: recombinant; tags: N-terminal GST; dsDNA, one strand shown
T2 sequence: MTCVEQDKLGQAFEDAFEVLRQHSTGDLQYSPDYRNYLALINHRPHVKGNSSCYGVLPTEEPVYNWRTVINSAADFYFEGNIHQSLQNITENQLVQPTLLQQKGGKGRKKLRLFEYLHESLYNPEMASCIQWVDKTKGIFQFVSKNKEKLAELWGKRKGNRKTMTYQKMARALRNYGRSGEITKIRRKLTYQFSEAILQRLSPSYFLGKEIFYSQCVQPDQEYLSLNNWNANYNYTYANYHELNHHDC
How it was run: as §1

ELF4 = ELF4 (Homo sapiens, UniProt Q99607 1-663); settings: protein: recombinant; tags: N-terminal GST; dsDNA, one strand shown
ELF4, sequence (Q99607 whole entry): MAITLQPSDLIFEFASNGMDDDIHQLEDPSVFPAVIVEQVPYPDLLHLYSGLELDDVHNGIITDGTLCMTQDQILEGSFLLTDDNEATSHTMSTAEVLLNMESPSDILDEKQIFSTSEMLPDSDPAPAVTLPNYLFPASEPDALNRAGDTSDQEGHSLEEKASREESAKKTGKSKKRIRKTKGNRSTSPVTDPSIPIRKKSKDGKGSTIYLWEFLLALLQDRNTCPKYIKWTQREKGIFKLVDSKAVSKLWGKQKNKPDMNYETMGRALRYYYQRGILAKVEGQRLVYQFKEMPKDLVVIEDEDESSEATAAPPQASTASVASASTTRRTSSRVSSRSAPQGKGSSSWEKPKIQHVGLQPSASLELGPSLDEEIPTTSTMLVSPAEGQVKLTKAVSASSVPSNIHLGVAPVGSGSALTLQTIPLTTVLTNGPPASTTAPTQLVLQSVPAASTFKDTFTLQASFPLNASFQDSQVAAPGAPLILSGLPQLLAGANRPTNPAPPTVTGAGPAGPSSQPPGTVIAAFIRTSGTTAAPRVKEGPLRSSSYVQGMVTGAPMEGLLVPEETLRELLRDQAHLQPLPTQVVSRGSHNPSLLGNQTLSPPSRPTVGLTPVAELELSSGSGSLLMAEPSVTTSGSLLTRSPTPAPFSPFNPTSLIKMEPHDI
How it was run: as §1

ELK4 = molecular target: T3, ELK4 (Homo sapiens, UniProt P28324-2 1-405); settings: protein: recombinant; tags: N-terminal GST; dsDNA, one strand shown
T3 sequence: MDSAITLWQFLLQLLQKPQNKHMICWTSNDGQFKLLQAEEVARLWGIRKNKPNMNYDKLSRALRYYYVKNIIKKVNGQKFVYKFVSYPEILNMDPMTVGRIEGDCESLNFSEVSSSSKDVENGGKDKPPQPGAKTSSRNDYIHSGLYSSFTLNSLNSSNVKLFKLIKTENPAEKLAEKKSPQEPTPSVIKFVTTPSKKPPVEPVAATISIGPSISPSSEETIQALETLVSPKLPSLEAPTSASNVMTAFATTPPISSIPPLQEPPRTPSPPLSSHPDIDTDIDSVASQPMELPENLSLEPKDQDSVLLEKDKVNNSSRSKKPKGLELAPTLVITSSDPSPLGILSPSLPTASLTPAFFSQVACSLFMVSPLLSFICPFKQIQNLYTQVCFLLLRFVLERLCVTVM
How it was run: as §1

ETV2 = molecular target: T4, ETV2 (Homo sapiens, UniProt O00321 1-342); settings: protein: recombinant; tags: N-terminal GST; dsDNA, one strand shown
T4 sequence: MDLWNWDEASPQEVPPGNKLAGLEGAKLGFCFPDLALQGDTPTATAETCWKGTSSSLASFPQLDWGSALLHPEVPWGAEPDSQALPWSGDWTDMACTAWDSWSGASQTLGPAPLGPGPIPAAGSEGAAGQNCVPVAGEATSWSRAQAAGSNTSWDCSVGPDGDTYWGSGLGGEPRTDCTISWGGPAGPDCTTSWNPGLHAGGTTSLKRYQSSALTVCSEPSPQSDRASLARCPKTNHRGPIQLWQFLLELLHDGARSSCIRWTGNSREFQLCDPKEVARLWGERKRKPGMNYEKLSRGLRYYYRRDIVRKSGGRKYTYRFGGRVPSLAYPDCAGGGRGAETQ
How it was run: as §1

ELF3 = molecular target: T5, ELF3 (Homo sapiens, UniProt P78545 1-371); settings: protein: recombinant; tags: N-terminal GST; dsDNA, one strand shown
T5 sequence: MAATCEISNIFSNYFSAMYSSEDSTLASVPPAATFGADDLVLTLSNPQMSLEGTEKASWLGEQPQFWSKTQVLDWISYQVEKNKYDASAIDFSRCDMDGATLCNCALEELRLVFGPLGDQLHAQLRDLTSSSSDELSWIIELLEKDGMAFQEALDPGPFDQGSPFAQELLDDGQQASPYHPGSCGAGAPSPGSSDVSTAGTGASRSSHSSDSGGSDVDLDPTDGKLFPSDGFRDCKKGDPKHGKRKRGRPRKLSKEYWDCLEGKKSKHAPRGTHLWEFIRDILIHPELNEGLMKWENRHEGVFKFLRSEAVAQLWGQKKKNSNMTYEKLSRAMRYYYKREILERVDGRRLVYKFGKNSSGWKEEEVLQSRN
How it was run: as §1

CRX = CRX (Homo sapiens, UniProt O43186 1-299); settings: protein: recombinant; tags: N-terminal GST; dsDNA, one strand shown
CRX, sequence (O43186 whole entry): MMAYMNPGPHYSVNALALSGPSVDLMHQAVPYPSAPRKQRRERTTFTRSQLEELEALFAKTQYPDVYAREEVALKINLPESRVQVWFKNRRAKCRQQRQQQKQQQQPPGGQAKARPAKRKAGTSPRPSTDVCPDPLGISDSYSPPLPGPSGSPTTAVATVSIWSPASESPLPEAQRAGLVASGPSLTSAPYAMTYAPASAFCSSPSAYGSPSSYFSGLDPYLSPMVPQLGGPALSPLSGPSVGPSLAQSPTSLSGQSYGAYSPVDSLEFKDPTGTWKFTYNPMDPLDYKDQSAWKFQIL
How it was run: as §1

ETV1 = ETV1 (Homo sapiens, UniProt P50549 1-477); settings: protein: recombinant; tags: N-terminal GST; dsDNA, one strand shown
ETV1, sequence (P50549 whole entry): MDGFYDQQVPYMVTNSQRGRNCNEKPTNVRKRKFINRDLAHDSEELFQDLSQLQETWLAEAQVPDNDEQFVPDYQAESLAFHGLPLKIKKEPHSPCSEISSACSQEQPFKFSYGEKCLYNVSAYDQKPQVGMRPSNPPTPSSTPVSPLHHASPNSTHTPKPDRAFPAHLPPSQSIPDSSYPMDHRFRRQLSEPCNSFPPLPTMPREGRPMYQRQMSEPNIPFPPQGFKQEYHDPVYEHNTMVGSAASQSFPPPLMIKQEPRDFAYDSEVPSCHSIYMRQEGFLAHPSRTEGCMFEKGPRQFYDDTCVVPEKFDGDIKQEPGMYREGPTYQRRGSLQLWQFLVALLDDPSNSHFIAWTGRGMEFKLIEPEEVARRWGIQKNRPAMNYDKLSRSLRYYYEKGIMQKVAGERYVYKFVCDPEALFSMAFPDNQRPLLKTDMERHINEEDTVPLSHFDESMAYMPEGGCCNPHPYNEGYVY
How it was run: as §1

ERF = molecular target: T6, ERF (Homo sapiens, UniProt P50548 1-548); settings: protein: recombinant; tags: N-terminal GST; dsDNA, one strand shown
T6 sequence: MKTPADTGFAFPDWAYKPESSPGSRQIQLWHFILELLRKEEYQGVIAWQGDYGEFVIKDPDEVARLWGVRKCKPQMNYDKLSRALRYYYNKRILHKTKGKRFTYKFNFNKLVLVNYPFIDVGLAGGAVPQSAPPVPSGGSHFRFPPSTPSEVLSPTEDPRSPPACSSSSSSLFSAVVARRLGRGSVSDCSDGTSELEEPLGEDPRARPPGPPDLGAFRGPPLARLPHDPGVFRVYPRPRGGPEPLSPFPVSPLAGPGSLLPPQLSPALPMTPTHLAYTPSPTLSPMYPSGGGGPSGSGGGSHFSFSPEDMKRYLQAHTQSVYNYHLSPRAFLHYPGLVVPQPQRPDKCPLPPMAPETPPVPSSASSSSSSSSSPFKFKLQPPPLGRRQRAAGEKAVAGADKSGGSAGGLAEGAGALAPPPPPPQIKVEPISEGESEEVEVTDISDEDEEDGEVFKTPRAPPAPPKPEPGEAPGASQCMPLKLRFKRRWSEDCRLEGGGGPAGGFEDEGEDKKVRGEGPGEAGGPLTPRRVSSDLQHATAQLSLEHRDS
How it was run: as §1

ETV3L = molecular target: T7, ETV3L (Homo sapiens, UniProt Q6ZN32 1-361); settings: protein: recombinant; tags: N-terminal GST; dsDNA, one strand shown
T7 sequence: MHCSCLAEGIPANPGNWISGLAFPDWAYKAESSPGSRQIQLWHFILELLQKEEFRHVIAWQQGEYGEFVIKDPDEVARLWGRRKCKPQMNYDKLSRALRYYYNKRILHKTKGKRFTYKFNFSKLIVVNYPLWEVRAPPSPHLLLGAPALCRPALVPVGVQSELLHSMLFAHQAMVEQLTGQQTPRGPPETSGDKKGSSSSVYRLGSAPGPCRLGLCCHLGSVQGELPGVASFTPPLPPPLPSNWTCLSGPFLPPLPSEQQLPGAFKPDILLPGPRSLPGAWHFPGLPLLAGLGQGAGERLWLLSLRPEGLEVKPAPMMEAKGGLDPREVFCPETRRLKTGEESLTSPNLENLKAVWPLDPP
How it was run: as §1

ETS2 = molecular target: T8, ETS2 (Homo sapiens, UniProt P15036 1-469); settings: protein: recombinant; tags: N-terminal GST; dsDNA, one strand shown
T8 sequence: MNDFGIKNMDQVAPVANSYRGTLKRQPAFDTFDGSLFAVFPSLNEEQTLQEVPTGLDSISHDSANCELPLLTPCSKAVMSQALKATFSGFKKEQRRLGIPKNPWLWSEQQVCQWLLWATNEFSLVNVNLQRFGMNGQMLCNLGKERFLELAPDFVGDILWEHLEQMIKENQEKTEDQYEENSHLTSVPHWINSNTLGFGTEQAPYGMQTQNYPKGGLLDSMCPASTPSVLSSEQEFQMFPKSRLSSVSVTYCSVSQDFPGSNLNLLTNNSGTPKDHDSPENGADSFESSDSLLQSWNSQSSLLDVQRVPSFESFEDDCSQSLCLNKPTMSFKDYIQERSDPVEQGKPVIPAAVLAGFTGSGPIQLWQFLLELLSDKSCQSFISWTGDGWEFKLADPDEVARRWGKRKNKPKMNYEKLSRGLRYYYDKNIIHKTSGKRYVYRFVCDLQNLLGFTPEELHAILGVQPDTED
How it was run: as §1

SPDEF = molecular target: T9, SPDEF (Homo sapiens, UniProt O95238 1-335); settings: protein: recombinant; tags: N-terminal GST; dsDNA, one strand shown
T9 sequence: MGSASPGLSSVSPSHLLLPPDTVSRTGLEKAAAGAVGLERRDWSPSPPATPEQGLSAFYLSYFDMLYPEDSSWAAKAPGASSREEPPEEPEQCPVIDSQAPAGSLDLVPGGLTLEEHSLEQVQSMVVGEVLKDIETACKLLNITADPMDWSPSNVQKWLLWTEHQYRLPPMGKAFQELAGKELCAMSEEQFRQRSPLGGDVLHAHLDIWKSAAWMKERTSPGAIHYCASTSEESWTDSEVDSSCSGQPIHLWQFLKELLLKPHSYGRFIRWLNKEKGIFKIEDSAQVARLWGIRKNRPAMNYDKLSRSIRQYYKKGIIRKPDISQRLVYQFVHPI
How it was run: as §1

ETV7 = molecular target: T10, ETV7 (Homo sapiens, UniProt Q9Y603 1-341); settings: protein: recombinant; tags: N-terminal GST; dsDNA, one strand shown
T10 sequence: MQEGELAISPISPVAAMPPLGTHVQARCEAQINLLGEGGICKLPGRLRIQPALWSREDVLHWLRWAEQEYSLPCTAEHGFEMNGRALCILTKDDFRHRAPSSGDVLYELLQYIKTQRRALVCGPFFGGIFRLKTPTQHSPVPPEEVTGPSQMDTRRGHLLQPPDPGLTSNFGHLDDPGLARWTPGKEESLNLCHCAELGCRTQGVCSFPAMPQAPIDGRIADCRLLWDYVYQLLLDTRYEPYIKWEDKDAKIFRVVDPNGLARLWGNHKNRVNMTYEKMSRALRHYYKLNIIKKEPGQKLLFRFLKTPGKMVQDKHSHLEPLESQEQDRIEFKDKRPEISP
How it was run: as §1

ELF5 = molecular target: T11, ELF5 (Homo sapiens, UniProt Q9UKW6-2 1-255); settings: protein: recombinant; tags: N-terminal GST; dsDNA, one strand shown
T11 sequence: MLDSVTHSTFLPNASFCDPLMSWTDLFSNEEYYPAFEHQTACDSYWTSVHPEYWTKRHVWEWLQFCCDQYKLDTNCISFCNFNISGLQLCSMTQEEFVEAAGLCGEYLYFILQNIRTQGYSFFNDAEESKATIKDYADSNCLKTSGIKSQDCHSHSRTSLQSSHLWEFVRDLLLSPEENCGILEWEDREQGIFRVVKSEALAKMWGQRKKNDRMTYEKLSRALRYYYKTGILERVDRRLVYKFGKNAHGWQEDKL
How it was run: as §1

ETV3 = molecular target: T12, ETV3 (Homo sapiens, UniProt P41162-2 1-143); settings: protein: recombinant; tags: N-terminal GST; dsDNA, one strand shown
T12 sequence: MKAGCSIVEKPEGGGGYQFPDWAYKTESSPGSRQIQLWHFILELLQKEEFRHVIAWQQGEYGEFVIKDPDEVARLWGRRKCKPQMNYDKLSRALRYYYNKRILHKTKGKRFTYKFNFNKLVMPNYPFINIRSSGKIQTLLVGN
How it was run: as §1

ETV6 = ETV6 (Homo sapiens, UniProt P41212 1-452); settings: protein: recombinant; tags: N-terminal GST; dsDNA, one strand shown
ETV6, sequence (P41212 whole entry): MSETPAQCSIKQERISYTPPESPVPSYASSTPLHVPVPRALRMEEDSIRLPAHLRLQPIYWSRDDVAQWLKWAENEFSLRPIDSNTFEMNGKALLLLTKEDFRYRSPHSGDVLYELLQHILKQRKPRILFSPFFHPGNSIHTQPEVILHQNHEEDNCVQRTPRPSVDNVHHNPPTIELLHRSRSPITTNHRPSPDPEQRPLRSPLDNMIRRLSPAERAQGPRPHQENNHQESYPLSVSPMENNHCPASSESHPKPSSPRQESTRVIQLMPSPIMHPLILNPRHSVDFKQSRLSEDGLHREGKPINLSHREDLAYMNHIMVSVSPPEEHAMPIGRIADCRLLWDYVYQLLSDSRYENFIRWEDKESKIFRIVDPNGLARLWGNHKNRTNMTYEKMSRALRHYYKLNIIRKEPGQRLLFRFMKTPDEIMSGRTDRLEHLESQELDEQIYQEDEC
How it was run: as §1

CCCTTT
binding signal (FEV): 1.46 fold enrichment (6-mer frequency, TF over GST control) | binding signal (ETV5): 1.45 fold enrichment (6-mer frequency, TF over GST control) | binding signal (HSF1): 1.25 fold enrichment (6-mer frequency, TF over GST control) | binding signal (SPIC): 1.34 fold enrichment (6-mer frequency, TF over GST control) | binding signal (ELF4): 1.49 fold enrichment (6-mer frequency, TF over GST control) | binding signal (ELK4): 1.34 fold enrichment (6-mer frequency, TF over GST control) | binding signal (ETV2): 1.33 fold enrichment (6-mer frequency, TF over GST control) | binding signal (ELF3): 1.68 fold enrichment (6-mer frequency, TF over GST control) | binding signal (CRX): 1.35 fold enrichment (6-mer frequency, TF over GST control) | binding signal (ETV1): 1.4 fold enrichment (6-mer frequency, TF over GST control) | binding signal (ERF): 1.42 fold enrichment (6-mer frequency, TF over GST control) | binding signal (ETV3L): 1.51 fold enrichment (6-mer frequency, TF over GST control) | binding signal (ETS2): 1.37 fold enrichment (6-mer frequency, TF over GST control) | binding signal (SPDEF): 1.51 fold enrichment (6-mer frequency, TF over GST control) | binding signal (ETV7): 1.34 fold enrichment (6-mer frequency, TF over GST control) | binding signal (ELF5): 1.52 fold enrichment (6-mer frequency, TF over GST control) | binding signal (ETV3): 1.36 fold enrichment (6-mer frequency, TF over GST control) | binding signal (ETV6): 1.4 fold enrichment (6-mer frequency, TF over GST control)
